Drawing on PubChem BioAssay (NCI), this text covers growth for 40 compounds.

Values joined by “and” are separate entries in the source; they are usually repeats but may differ in a detail not shown here. Equal entries are not always repeated. Compounds without any hit were thinned out: in the full panel of roughly 83,000, 20% have a hit.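 Note: values are percent growth. 100 is the growth of untreated cells, values between 100 and 0 indicate rising inhibition; between -100 and 0 indicates cell death.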 Active and inactive are the calls of the source. The calls were made as follows: active = growth percent below 10; inactive = the rest.

The test deals with MDA-MB-468 breast. Nature of the test: NCI-60 one-dose screen, 48 h (100 = growth as untreated, 0 = no growth, -100 = all killed). Particulars: 10 µM unless noted.
As for `CCC1=C[C@@H]2CN(C1)Cc1c([nH]c3ccccc13)[C@@](C(=O)OC)(c1cc3c(cc1OC)N(C)[C@H]1[C@@](O)(C(=O)OC)[C@H](OC(C)=O)[C@]4(CC)[C@@H]5C[C@@H]5CN5CC[C@]31[C@@H]54)C2`, the growth was -31.7% (active).

For `COc1ccc(-c2csc(NC(=O)CSc3nc(C)cc(=O)[nH]3)n2)cc1`, the growth is 118% (inactive).

For `Cc1cc(N2CCC(N3CCCC3)CC2)nc(/N=C(\N)Nc2ccc(Cl)c(Cl)c2)n1`, the growth was -81.4% (active).

In the case of `Nc1c(Br)cc(Br)c2c1[nH]c(=O)c1ccccc12`, the growth is -20.4% (active).

For `NC(=NCCCC1(c2ccccc2)CCCC1)Nc1ccc(Cl)cc1`, the growth was -83.1% (active).

For `c1ncc2[nH]cnc2n1`, the growth is 96% (inactive).

As to `COc1cc(/C(C)=C(\c2ccc(Cl)cc2)c2ccc(OCCN3CCCC3)cc2)ccc1F`, the growth was 57.3% (inactive).

In the case of `Cc1ccc(-c2csc(NC(=O)CN3CCN(c4cc5c(cc4F)c(=O)c(C(=O)O)cn5C4CC4)CC3)n2)cc1`, the growth was 3.21% (active).

With `O=C(CCC(=O)N(CCO)CCO)N(CCO)CCO`, the growth was 110% (inactive).

`CC1=CC(C)=Nc2ccc(Cl)cc2N1`: the growth is 109% (inactive).

On to `O=c1[nH]c(=O)c2cc(Cl)cc(Cl)c2[nH]1`, for which the growth is 112% (inactive).

For the compound `O=C1NC(=O)c2c1c1c3ccccc3ccc1c1[nH]c3ccccc3c21`, the growth is 7.32% (active).

In the case of `CCOC(=O)c1sc(NCC(=O)Nc2cccc([N+](=O)[O-])c2)c(C(=O)OCC)c1C`, the growth was -47.4% (active).

With `CC(C)Sc1ncnc2nc[nH]c12`, the growth was 109% (inactive).

With `NC(=O)c1c(NC(=O)c2ccc3ccccc3c2)sc2c1CCC(=O)C2`, the growth was 85.8% (inactive).

For `COc1cc(Nc2nc3ccccc3nc2NS(=O)(=O)c2ccc(NC(=O)c3ccc(C)c(OC)c3)cc2)cc(OC)c1`, the growth is 72.6% (inactive) and -30.3% (active).

On to `O=C(c1ccc(Cl)cc1)C1C(c2ccccc2)C1[N+](=O)[O-]` (stereo not given), for which the growth was 111% (inactive).

Take `COc1ccc(/C=N\Nc2ccc([N+](=O)[O-])cn2)cc1OC`: the growth is 79.1% (inactive).

As to `CC(=O)C1CC(C)CCC1C(C)C` (stereo not given), the growth is -8.03% (active).

Consider `CC/C(=C(/c1ccc(O)cc1)c1ccc(OCCN2CCCCC2)cc1)c1ccc(OC)cc1`, for which the growth is 60.7% (inactive).

On to `O=C(OCc1ccccc1)n1nnc2ccccc21`, for which the growth is 107% (inactive).

Turning to `N#C/C(=C\c1ccc(Br)cc1)n1nnc2cc(Cl)c(Cl)cc21`, the growth was -5.24% (active).

Turning to `O=C1/C(=C/c2ccccc2)SC(=S)N1CCc1ccc(O)cc1`, the growth was 73.9% (inactive).

With `CN1CCC(COc2cnc(-c3cccc(Cn4nc(-c5cccc(C#N)c5)ccc4=O)c3)nc2)CC1`, the growth was 87.4% (inactive).

As for `COC(=O)CC1=C(C)/C(=C/c2[nH]c(-c3ccc[nH]3)cc2OC)N=C1C`, the growth is 19% (inactive).

For `COc1ccc(NC(=O)c2nc(-c3cc(OC)c(OC)c(OC)c3)n(-c3cccc4ccccc34)n2)cc1OC`, the growth was 46.4% (inactive).

On to `C#CCN(C)CCCOc1ccc(NCc2ccc(/C=C/C(=O)NO)cc2)cc1Cl`, for which the growth is -47.6% (active).

As for `CC12CCC3C(=CCc4cc(O)ccc43)C1CCC2=O` (stereo not given), the growth is 96.9% (inactive).

Turning to `S=P(N1CC1)(N1CC1)N1CC1`, the growth was 106% (inactive) and 67.8% (inactive).

Take `COc1cc(/C=N/NC(=O)c2cn(C3CC3)c3c(OC)c(N4CC5CCCNC5C4)c(F)cc3c2=O)ccc1O` (stereo not given): the growth is 54.8% (inactive).

Regarding `COc1cc2c(c(OC)c1OC)CCC(c1cccc(NC(=O)c3cccc(Br)c3)c1)O2` (stereo not given), the growth was 75.2% (inactive).

As for `C#Cc1nc(C2=C(C)C(O)/C(=N/O)C2)cs1` (stereo not given), the growth is 74.5% (inactive).

Take `COc1cc2c(cc1OC)C(=O)/C(=C/c1cc(C)c(O)c(C)c1)S2`: the growth is 11.4% (inactive).

For the compound `CCCCCC[n+]1ccc(SCC(=O)n2ccc3ccccc32)c2ccccc21`, the growth was 4.72% (active).

Take `O=C1/C(=C\c2cn(C(=O)c3ccc(Cl)cc3)c3ccccc23)c2ccccc2N1c1c(Cl)cccc1Cl`: the growth is 97.7% (inactive).

In the case of `CC(C)CC(NC(=O)OCC1c2ccccc2-c2ccccc21)C(=O)O` (stereo not given), the growth was 103% (inactive).

`Cc1ccc2nc(C[n+]3ccc4ccccc4c3)ccc2c1`: the growth is -3.95% (active).

With `O=C1Nc2ccccc2/C1=N/N=C/c1ccsc1`, the growth was 78.3% (inactive).

Take `CCOC(=O)C(CC)n1c(=O)c2cc(OC)c(OC)cc2c2cnc3[nH]ccc3c21` (stereo not given): the growth was 84.2% (inactive).

Turning to `COC(=O)c1ccc2c(C(=Nc3ccc(N(C)C(=O)CN4CCN(C)CC4)cc3)c3ccccc3)c(O)[nH]c2c1`, the growth is 91% (inactive).
